Results filed as inconclusive are left out. Unmarked numbers belong to inactive results. Active and inactive are the calls of the source. The call rests on the fitted dose curve; tested in HEK293 reporter line.
assay: qHTS for Inhibitors of the Functional Ribonucleoprotein Complex (vRNP) of Lassa (LASV) Arenavirus: LASV Primary Screen - GLuc reporter signal (AID 1347082); conditions: LASV minigenome vRNP, Gaussia luciferase reporter; series mostly up to 57.5 µM; activity change, negative = inhibition: at the top concentration; further: nearly all actives have a fitted effect of over 60% in size
On the % scale 0 is the no-effect control and ±100 the full control effect; potency means the concentration at half of the fitted maximal effect.

Q: For `CC(=O)c1ccc(S(=O)(=O)NC(=O)NC2CCCCC2)cc1`, which Potency is on record?
A: inactive

Q: Which “activity change, negative = inhibition” value does the source give for `Cc1ccc(Nc2nccc(N(C)c3ccc4c(C)n(C)nc4c3)n2)cc1S(N)(=O)=O` here?
A: -3.28%

Q: Which Potency does the source give for `COc1ccc(-c2ccc3cc(C(=O)O)ccc3c2)cc1C12CC3CC(CC(C3)C1)C2` here?
A: inactive

Q: With `Nc1ccc(/C=C/c2ccc(N)cc2S(=O)(=O)O)c(S(=O)(=O)O)c1` as the molecule, how does the activity change, negative = inhibition read?
A: -2.51% [at 0.757 µM]

Q: For `Nc1ccc(C(=O)O)c(O)c1`, which “activity change, negative = inhibition” value is on record?
A: -9.6%

Q: With `C[C@@H]1O[C@@H](O[C@H]2CC[C@@]3(C)[C@H](CC[C@@H]4[C@H]3C[C@@H](O)[C@]3(C)[C@@H](C5=CC(=O)OC5)CC[C@]43O)C2)C[C@H](O)[C@@H]1O[C@H]1C[C@H](O)[C@H](O[C@H]2C[C@H](O)[C@@H](O)[C@@H](C)O2)[C@H](C)O1` (stereo in doubt) as the molecule, how does the Potency read?
A: 559 nM (active)

Q: For `CCC(Cc1c(I)cc(I)c(N)c1I)C(=O)O` (stereo not drawn), which “activity change, negative = inhibition” value is on record?
A: -6.71%

Q: With `Cc1ccc(-c2ccccc2C#N)cc1` as the molecule, how does the “activity change, negative = inhibition” value read?
A: -1.64%

Q: With `C/C(=N\O)c1ccc(OCC(=O)N2CCCCC2)cc1` as the molecule, how does the “activity change, negative = inhibition” value read?
A: -1.27%

Q: Which “activity change, negative = inhibition” value does the source give for `COc1ccc(-c2cc(=O)c3c(O)cc(O[C@@H]4O[C@H](CO[C@@H]5O[C@@H](C)[C@H](O)[C@@H](O)[C@H]5O)[C@@H](O)[C@H](O)[C@H]4O)cc3o2)cc1O` here?
A: 3.99%

Q: Which “activity change, negative = inhibition” value does the source give for `Clc1ccc2c(c1)Nc1ccccc1S2` here?
A: -13%

Q: Which “activity change, negative = inhibition” value does the source give for `NS(=O)(=O)c1ccc(NC(=O)CCC(=O)O)cc1` here?
A: -3.4%

Q: Which “activity change, negative = inhibition” value does the source give for `CC(C)CCCC(C)NCCC(C)C` (stereo not drawn) here?
A: -0.94%

Q: Which Potency does the source give for `CNNCc1ccc(C(=O)NC(C)C)cc1` here?
A: inactive

Q: With `CC(C)(C)c1ccc(O)cc1` as the molecule, how does the “activity change, negative = inhibition” value read?
A: 5.9%

Q: With `CCN[C@H]1CN(CCCOC)S(=O)(=O)c2sc(S(N)(=O)=O)cc21` as the molecule, how does the “activity change, negative = inhibition” value read?
A: 1.73%

Q: Which Potency does the source give for `C1COC(NC(C2CC2)C2CC2)=N1` here?
A: inactive

Q: Which Potency does the source give for `CCCNC(C)C(=O)Nc1ccccc1C` (stereo not drawn) here?
A: inactive

Q: Which Potency does the source give for `Cc1nc2ccccn2c(=O)c1CCN1CCC(C(=O)c2ccc(F)cc2)CC1` here?
A: inactive

Q: For `CCOC(=O)c1ccc(O)c(O)c1`, which “activity change, negative = inhibition” value is on record?
A: -15.1%

Q: For `CC1CCN(CCCC(=O)c2ccc(F)cc2)CC1`, which “activity change, negative = inhibition” value is on record?
A: 9.44%

Q: With `CC(C)C(=O)c1c(C(C)C)nn2ccccc12` as the molecule, how does the Potency read?
A: inactive

Q: With `C[C@@H](CN1CC(=O)NC(=O)C1)N1CC(=O)NC(=O)C1` as the molecule, how does the Potency read?
A: inactive

Q: With `O=C(CN1CCNCC1)NC1CCCCC1` as the molecule, how does the “activity change, negative = inhibition” value read?
A: 8.3%

Q: For `CC[N+](CC)(CC)CCOc1cccc(OCC[N+](CC)(CC)CC)c1OCC[N+](CC)(CC)CC`, which Potency is on record?
A: inactive

Q: With `CN1C[C@@H]2C[C@H]1CN2c1cc2c(cc1F)c(=O)c(C(=O)O)cn2C1CC1` as the molecule, how does the “activity change, negative = inhibition” value read?
A: -9.49% [at 24.7 µM]

Q: With `NS(=O)(=O)c1cc2c(cc1C(F)(F)F)NC(Cc1ccccc1)NS2(=O)=O` (stereo not drawn) as the molecule, how does the “activity change, negative = inhibition” value read?
A: 3.67%

Q: Which “activity change, negative = inhibition” value does the source give for `Cc1c(NC(C)C)c(=O)n(-c2ccccc2)n1C` here?
A: 4.82%

Q: For `CCCCC(=O)OCC(=O)[C@H]1[C@H](C)C[C@H]2[C@@H]3C[C@H](F)C4=CC(=O)C=C[C@]4(C)[C@@]3(F)[C@@H](O)C[C@@]21C`, which “activity change, negative = inhibition” value is on record?
A: 12.6%

Q: Which “activity change, negative = inhibition” value does the source give for `CCOCCn1c(C2CCN(CCc3ccc(C(C)(C)C(=O)O)cc3)CC2)nc2ccccc21` here?
A: -11.1%

Q: With `CC1(C)O[C@H]2CC(=O)OC[C@]23[C@H]2CC[C@@]4(C)[C@H](c5ccoc5)OC(=O)[C@H]5O[C@]54[C@]2(C)C(=O)C[C@@H]13` as the molecule, how does the Potency read?
A: inactive

Q: With `CC1(C)O[C@@H]2C[C@H]3[C@@H]4CCC5=CC(=O)C=C[C@]5(C)[C@@H]4[C@@H](O)C[C@]3(C)[C@]2(C(=O)CO)O1` as the molecule, how does the “activity change, negative = inhibition” value read?
A: 11.1%

Q: For `NCCCC[C@H](N[C@@H](CCc1ccccc1)C(=O)O)C(=O)N1CCC[C@H]1C(=O)O`, which “activity change, negative = inhibition” value is on record?
A: -13.4%

Q: With `CC(C)(C)NCC(O)COc1cccc2c1C[C@H](O)[C@H](O)C2` (stereo partly drawn) as the molecule, how does the “activity change, negative = inhibition” value read?
A: 12.2%

Q: With `O=C(CCCl)NCCc1ccccc1` as the molecule, how does the “activity change, negative = inhibition” value read?
A: -2.91%

Q: Which “activity change, negative = inhibition” value does the source give for `COc1ccc(Cc2cnc(N)nc2N)cc1OC` here?
A: 4.52%

Q: With `CCCC(O)C(CC)CO` (stereo not drawn) as the molecule, how does the “activity change, negative = inhibition” value read?
A: -0.506%

Q: With `CC(C)Cc1ccc(CC(=O)O)cc1` as the molecule, how does the “activity change, negative = inhibition” value read?
A: -1.01%

Q: Which Potency does the source give for `COc1ccc(C2CNC(=O)C2)cc1OC1CCCC1` (stereo not drawn) here?
A: inactive

assay: qHTS for Inhibitors of the Functional Ribonucleoprotein Complex (vRNP) of Lassa (LASV) Arenavirus: Viability assay - alamar blue signal for LASV Primary Screen (AID 1347083); conditions: cell viability, alamar blue fluorescence (LASV minigenome counter-screen); series mostly up to 57.5 µM; activity change, negative = reduced viability: at the top concentration; further: nearly all actives have a fitted effect of over 80% in size

Q: For `CC(=O)c1ccc(S(=O)(=O)NC(=O)NC2CCCCC2)cc1`, which Potency is on record?
A: inactive

Q: Which “activity change, negative = reduced viability” value does the source give for `Cc1ccc(Nc2nccc(N(C)c3ccc4c(C)n(C)nc4c3)n2)cc1S(N)(=O)=O` here?
A: -0.965%

Q: Which Potency does the source give for `COc1ccc(-c2ccc3cc(C(=O)O)ccc3c2)cc1C12CC3CC(CC(C3)C1)C2` here?
A: inactive

Q: Which activity change, negative = reduced viability does the source give for `Nc1ccc(/C=C/c2ccc(N)cc2S(=O)(=O)O)c(S(=O)(=O)O)c1` here?
A: 3.69% [at 0.757 µM]

Q: With `Nc1ccc(C(=O)O)c(O)c1` as the molecule, how does the “activity change, negative = reduced viability” value read?
A: -1.09%

Q: For `C[C@@H]1O[C@@H](O[C@H]2CC[C@@]3(C)[C@H](CC[C@@H]4[C@H]3C[C@@H](O)[C@]3(C)[C@@H](C5=CC(=O)OC5)CC[C@]43O)C2)C[C@H](O)[C@@H]1O[C@H]1C[C@H](O)[C@H](O[C@H]2C[C@H](O)[C@@H](O)[C@@H](C)O2)[C@H](C)O1` (stereo in doubt), which Potency is on record?
A: 352 nM (active)

Q: With `CCC(Cc1c(I)cc(I)c(N)c1I)C(=O)O` (stereo not drawn) as the molecule, how does the “activity change, negative = reduced viability” value read?
A: -5.28%

Q: Which “activity change, negative = reduced viability” value does the source give for `Cc1ccc(-c2ccccc2C#N)cc1` here?
A: 0.343%

Q: With `C/C(=N\O)c1ccc(OCC(=O)N2CCCCC2)cc1` as the molecule, how does the “activity change, negative = reduced viability” value read?
A: 10.3%

Q: For `COc1ccc(-c2cc(=O)c3c(O)cc(O[C@@H]4O[C@H](CO[C@@H]5O[C@@H](C)[C@H](O)[C@@H](O)[C@H]5O)[C@@H](O)[C@H](O)[C@H]4O)cc3o2)cc1O`, which “activity change, negative = reduced viability” value is on record?
A: 4.23%

Q: Which “activity change, negative = reduced viability” value does the source give for `Clc1ccc2c(c1)Nc1ccccc1S2` here?
A: 4.45%

Q: Which “activity change, negative = reduced viability” value does the source give for `NS(=O)(=O)c1ccc(NC(=O)CCC(=O)O)cc1` here?
A: -0.462%

Q: For `CC(C)CCCC(C)NCCC(C)C` (stereo not drawn), which “activity change, negative = reduced viability” value is on record?
A: 6.96%

Q: With `CNNCc1ccc(C(=O)NC(C)C)cc1` as the molecule, how does the Potency read?
A: inactive

Q: With `CC(C)(C)c1ccc(O)cc1` as the molecule, how does the “activity change, negative = reduced viability” value read?
A: -1.42%

Q: With `CCN[C@H]1CN(CCCOC)S(=O)(=O)c2sc(S(N)(=O)=O)cc21` as the molecule, how does the “activity change, negative = reduced viability” value read?
A: -1.45%

Q: For `C1COC(NC(C2CC2)C2CC2)=N1`, which Potency is on record?
A: inactive

Q: Which Potency does the source give for `CCCNC(C)C(=O)Nc1ccccc1C` (stereo not drawn) here?
A: inactive

Q: With `Cc1nc2ccccn2c(=O)c1CCN1CCC(C(=O)c2ccc(F)cc2)CC1` as the molecule, how does the Potency read?
A: inactive

Q: For `CCOC(=O)c1ccc(O)c(O)c1`, which “activity change, negative = reduced viability” value is on record?
A: 11%

Q: Which “activity change, negative = reduced viability” value does the source give for `CC1CCN(CCCC(=O)c2ccc(F)cc2)CC1` here?
A: 0.385%

Q: With `CC(C)C(=O)c1c(C(C)C)nn2ccccc12` as the molecule, how does the Potency read?
A: inactive

Q: For `C[C@@H](CN1CC(=O)NC(=O)C1)N1CC(=O)NC(=O)C1`, which “activity change, negative = reduced viability” value is on record?
A: 1.7%

Q: With `O=C(CN1CCNCC1)NC1CCCCC1` as the molecule, how does the “activity change, negative = reduced viability” value read?
A: 2.54%

Q: Which Potency does the source give for `CC[N+](CC)(CC)CCOc1cccc(OCC[N+](CC)(CC)CC)c1OCC[N+](CC)(CC)CC` here?
A: inactive

Q: Which “activity change, negative = reduced viability” value does the source give for `CN1C[C@@H]2C[C@H]1CN2c1cc2c(cc1F)c(=O)c(C(=O)O)cn2C1CC1` here?
A: 7.9% [at 24.7 µM]

Q: For `NS(=O)(=O)c1cc2c(cc1C(F)(F)F)NC(Cc1ccccc1)NS2(=O)=O` (stereo not drawn), which “activity change, negative = reduced viability” value is on record?
A: 12.7%

Q: With `Cc1c(NC(C)C)c(=O)n(-c2ccccc2)n1C` as the molecule, how does the “activity change, negative = reduced viability” value read?
A: 18.1%

Q: Which “activity change, negative = reduced viability” value does the source give for `CCCCC(=O)OCC(=O)[C@H]1[C@H](C)C[C@H]2[C@@H]3C[C@H](F)C4=CC(=O)C=C[C@]4(C)[C@@]3(F)[C@@H](O)C[C@@]21C` here?
A: -18.4%

Q: For `CCOCCn1c(C2CCN(CCc3ccc(C(C)(C)C(=O)O)cc3)CC2)nc2ccccc21`, which “activity change, negative = reduced viability” value is on record?
A: -3.42%

Q: With `CC1(C)O[C@H]2CC(=O)OC[C@]23[C@H]2CC[C@@]4(C)[C@H](c5ccoc5)OC(=O)[C@H]5O[C@]54[C@]2(C)C(=O)C[C@@H]13` as the molecule, how does the Potency read?
A: inactive

Q: For `CC1(C)O[C@@H]2C[C@H]3[C@@H]4CCC5=CC(=O)C=C[C@]5(C)[C@@H]4[C@@H](O)C[C@]3(C)[C@]2(C(=O)CO)O1`, which “activity change, negative = reduced viability” value is on record?
A: 6%

Q: For `NCCCC[C@H](N[C@@H](CCc1ccccc1)C(=O)O)C(=O)N1CCC[C@H]1C(=O)O`, which “activity change, negative = reduced viability” value is on record?
A: -0.434%

Q: Which “activity change, negative = reduced viability” value does the source give for `CC(C)(C)NCC(O)COc1cccc2c1C[C@H](O)[C@H](O)C2` (stereo partly drawn) here?
A: 3.96%

Q: With `O=C(CCCl)NCCc1ccccc1` as the molecule, how does the “activity change, negative = reduced viability” value read?
A: 18.6%

Q: For `COc1ccc(Cc2cnc(N)nc2N)cc1OC`, which “activity change, negative = reduced viability” value is on record?
A: 1.41%

Q: With `CCCC(O)C(CC)CO` (stereo not drawn) as the molecule, how does the “activity change, negative = reduced viability” value read?
A: 3.28%

Q: With `CC(C)Cc1ccc(CC(=O)O)cc1` as the molecule, how does the “activity change, negative = reduced viability” value read?
A: 2.24%

Q: Which Potency does the source give for `COc1ccc(C2CNC(=O)C2)cc1OC1CCCC1` (stereo not drawn) here?
A: inactive

— PubChem BioAssay (NCATS)
